ChEMBL document CHEMBL4513216, “Probing the Open Global Health Chemical Diversity Library for Multistage-Active Starting Points for Next-Generation Antimalarials” (ACS Infect Dis, 2020)
Among all 69,000 compounds or so, about 8,600 (12%) showed an effect of 50% or more. What follows is part of a selection rich in strong results, with near analogues and random picks from the rest.

The molecules below were run on Plasmodium berghei (assay: Screen against P. berghei liver stage (PbLuc), transformed with Luciferase, at 10uM). Conditions: tested at 10 uM.
Assay type: functional, HepG2

SMILES	INHIBITION [%]
CCc1nnc2n1CCN(C(=O)c1nc(-c3ccco3)sc1C)C2	21.5
CC(C)N1C[C@@H]2CN(C(=O)NCc3ccccc3)CCC[C@]2(C(=O)O)C1	34.6
COCC1CC2(CCN(Cc3ccccn3)CC2)CN1C(C)C (centres undefined)	-2.27
CSCC[C@@H](CO)NC(=O)c1sc(-c2ccccc2Cl)nc1C	9.84
COc1ccc(CNCc2c(C(C)C)nn(C)c2OC)cn1	27.8
COc1ccccc1CN1C(=O)O[C@@H]2CN(S(=O)(=O)N(C)C)C[C@@H]21	7.97
Cc1nonc1CN(C)Cc1cnn(-c2ccc(Cl)cc2)c1	-8.58
CNC(=O)c1cn2cc(-c3cccc(Cl)c3)n(CC=C(C)C)c(=O)c2n1	76.7
Cc1ccc(S(=O)(=O)N2CC[C@@H]3C[C@H](NC(=O)c4[nH]ncc4Br)[C@@H]32)cc1	35.9
Cc1csc(N2CCN(C(=O)c3ccc(C)s3)CC2)n1	2.3
Cc1nn2cc(CCNC(=O)c3cc(C(C)C)no3)nc2s1	-97.2
COc1ncc(CN2CCC3(CCNC(=O)CC3)CC2)cn1	39.5
CN1CCN(C2CCN(c3ccnc(-c4ccccc4)n3)CC2)C1=O	91.1
CC(=O)c1ccc(NC(=O)NCc2cccc(N(C)C)n2)cc1C	62.1
Cc1noc(NC(=O)c2ccc(Br)o2)n1	31.9
CCc1noc(CCCC(=O)N2CCCC(c3ccn[nH]3)C2)n1 (centres undefined)	42.8
c1cnn(CC2CN(Cc3csc(C4CCCCC4)n3)CCO2)c1 (centres undefined)	64.8
Cn1ncc2c(N3CCCN4CCC[C@H]4C3)nc(C(C)(C)C)nc21	31.6
CCN(CC)CCn1c(NC(=O)c2scnc2C)nc2ccccc21	59
Cc1ccc(CN2CC[C@@H]3[C@@H](CO[C@H]3CN3CCN(C)CC3)C2)cc1	23.3
N#Cc1ccccc1CN(CCO)Cc1ccsc1	36.4
CCNC(=O)[C@@H]1C[C@H](NC(=O)c2ccc(C)s2)CN1Cc1ccc(C)o1	68.9
O=C(NCC(O)(c1ccco1)C1CC1)c1ccccc1F (centres undefined)	9.79

SMILES	INHIBITION [%]
CN(Cc1cccnc1)Cc1cn2c(n1)CN(C1CCOC1)CC2 (centres undefined)	28.3
COc1ccc(CC(C)(O)CNC(=O)c2cccs2)cc1 (centres undefined)	-18
Cc1cnn(CCNCc2csc(-c3ccc(C)o3)n2)c1	15.3
O=C(NCCNc1ncccn1)C1CCN(C(=O)N2CCCC2)CC1	-33.9
COCCN(C)C[C@@H]1CCC[C@@H]2CN(c3cc(OC)ncn3)C[C@@H]21	41.5
CC(C)CN1CCn2c(COCc3cccnc3)nnc2C1	-29.3
OCCC1CN(c2nc(-c3ccncc3)nc3c2CCNCC3)CCO1 (centres undefined)	11.8
COc1ccccc1-n1nc(-c2ccco2)n(CC(=O)NC2CC2)c1=O	27.6
Cc1cc(C)n(C2CCCN(C(=O)CCOc3cccc(F)c3)C2)n1 (centres undefined)	-25.9
COc1ncccc1NC(=O)C1CCOCC1	43.3
Cc1nc(C)n(CC2CCCCN2CC(=O)Nc2nnc(C)s2)n1 (centres undefined)	4.71
Cc1nc(CN2CCC(C(=O)O)(n3ccc(C(C)C)n3)CC2)co1	-35.2
c1cc(C2CCCN2CC2CC2)n[nH]1 (centres undefined)	-14.2
Cc1noc(-c2ccc(N(C)Cc3nccs3)nc2)n1	1.79
Cn1nc(CN2CCCC2)c2c1CN(c1cnccn1)CC2	54.8
Cc1occc1C(=O)N1CCn2c(COCC3CC3)cnc2C1C (centres undefined)	39.3
O=C(c1cnc2n1CCCC2)N1CCCC1	66.1
NC(=O)C1CCN(c2nc3nccc(-c4ccccn4)c3c(=O)[nH]2)CC1	2.37
COCCNC(=O)[C@H]1C[C@@H]2CCN(Cc3nccs3)C[C@H]2O1	56.7
Cc1nc2ccccc2n1Cc1cc(C(=O)N(C)C2CCOC2)n[nH]1 (centres undefined)	-39.9
COc1cccc(OCCNCc2ccccc2)c1	51.5
Cn1cc(CC2CC(=O)N(Cc3ccc(Cl)cc3)C2=O)cn1 (centres undefined)	8.12
O=S(=O)(NC1=NCN(CCc2ccccc2)CN1)c1ccc(F)cc1	-4.52

SMILES	INHIBITION [%]
Cc1cc(C)c2cc(CNCCCN3CCOCC3)c(=O)[nH]c2c1	3.91
c1ccc(-c2nc(CN3CCc4c(ncn4C4CC4)C3)cs2)cc1	34.1
CCC1(CC)CC(=O)N(CC(O)c2ccc(Cl)cc2)C1=O (centres undefined)	7.3
CN(C)C(=O)c1n[nH]c2c1CCN(Cc1nccs1)C2	-53.6
COc1c(C(=O)NCC(C)C)nnn1Cc1ccccc1	53.2
CC(C)n1c(=O)c2sccc2n(CC(=O)Nc2ccccc2)c1=O	52.4
Cn1nc(CO)c2c1CCN(c1ncnc3c1CCNCC3)C2	26.8
O=C(CC1CC1)N1Cc2nccn2CC(Cn2ncccc2=O)C1 (centres undefined)	-13.2
Cc1ccccc1C1(CNC(=O)c2ccc(S(C)(=O)=O)cc2)CC1	30.3
Cn1cc(CN2C[C@@H]3CN(C(=O)c4cccn4C)CCO[C@@H]3C2)cn1	24.9
COc1ccccc1C(=O)N1CCNCC1C(N)=O (centres undefined)	9.2
CCO[C@@H]1C[C@H]2CN(Cc3ccc(C)o3)CCN2C1	-37.9
O=C1COC2(CCN(Cc3ccoc3)CC2)CN1c1ccccc1	-23.4
CN(C)CCN1Cc2ncn(C)c2C(COCC(=O)N(C)C)C1 (centres undefined)	50
CC(O)CN(c1ccccc1)S(=O)(=O)c1cc(C(=O)O)cc2c1CCC2 (centres undefined)	19.7
c1ccc2ncc(CC3CCNC3)cc2c1 (centres undefined)	35
COc1c(C2CCCN2C(=O)c2nccnc2N)c(C)nn1C (centres undefined)	14.1
CCC(C(=O)NCCc1coc(-c2ccc(C)cc2)n1)N(C)C (centres undefined)	10.5
N#Cc1ccc(CNc2cccc(C(=O)N3CCOCC3)c2)cc1	24.2
Cc1cccc(CN2C(=O)CC[C@@H]3[C@H]2CCN3Cc2ccc(F)cc2)n1	69.5
COCc1cncc2c1CCN(C(=O)c1cccc(C#N)c1)C2	14.9
CCC[C@@H]1CN(S(=O)(=O)c2ccc3[nH]c(=O)[nH]c3c2)C[C@H]1NC(C)=O	3.73
CC1(C(N)=O)CCCN(c2cnccn2)C1 (centres undefined)	53.2
